# Hits are enriched below; roughly 15% of the tested compounds scored in any of these assays.
# Pf growth 48h: Primary qHTS for delayed death inhibitors of the malarial parasite plastid, 48 hour incubation. P. falciparum luciferase growth in erythrocytes, 48 h. Potency, µM (highest dose often 28.7 µM), most hits filed as inhibitors. hit rate 5.9% among 310,000
#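 Firefly luciferase activity from engineered P. falciparum reports growth; inhibitors lower the luminescent signal. Cultures contained 2% hematocrit erythrocytes at 0.1% final parasitemia.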
# Sm TGR block: qHTS Assay for the Inhibitors of Schistosoma Mansoni Peroxiredoxins | purified TGR, DTNB reduction, TNB absorbance 405 nm | Potency, µM (series often up to 114 µM), usual class: inhibitors | hit rate 3% among 360,000; further: nearly all actives have a fitted effect of over 60% in size
#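 First, TGR (20 nM dispensed) and NADPH were mixed with compound. Second, a 15 min room-temperature incubation followed. Third, further NADPH and then DTNB were added to start the reaction. Finally, TNB absorbance was monitored kinetically.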
# SARS PLpro yeast: qHTS of Yeast-based Assay for SARS-CoV PLP. S. cerevisiae expressing SARS-CoV PLpro, growth rescue. Potency, µM (titrated, usually from 32.9 µM), hits mostly activators. hit rate 0.19% among 330,000. AID 485353, 2010; calls by dose curve; further: nearly all actives have a fitted effect of over 55% in size
# HCV inh: qHTS Assay for Inhibitors of Hepatitis C Virus (HCV); hit rate 3.4% among 340,000; Huh7.5.1 HCVcc-Cre infection, luciferase reporter, 44 h; Potency, µM (top dose mostly 41.8 µM), usual class: inhibitors
#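 A cell-based infection assay in which seeded cells (1,000 per well) receive test compound after 4 h, are inoculated with HCVcc-Cre at approximately 0.5 moi, and are incubated 44 h before luminescence detection.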
# Pf growth 96h: Primary qHTS for delayed death inhibitors of the malarial parasite plastid, 96 hour incubation; P. falciparum luciferase reporter growth, 96 h; Potency, µM (doses to about 28.7 µM), most hits filed as inhibitors; hit rate 6.9% among 320,000; AID 504834, 2011
#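 Readout is luminescence from an integrated firefly luciferase in P. falciparum. Red cells, 2% hematocrit and 0.05% parasitemia final, were cultured with compound through two parasite generations (96 hours) at 37 C, 5% CO2.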
# HCMV inh: qHTS Assay for inhibitors of the human cytomegalovirus (HCMV); HFF cells, HCMV-luciferase reporter, 72 h; stronger effect = lower value; activity change, negative = inhibition, % at 57.5 µM; hit rate 4.5% among 410,000; in the data active means activity change below about -60%; inconclusive means no clear call, values can overlap the other calls; inactive means above about -39%
#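 Screen run at 2 compound doses on HFFs infected with reporter HCMV, MOI 1 PFU/cell. Luciferase activity from cell lysates at 72 h post infection gave inhibition relative to buffer-only and Salinomycin wells.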
# A number is an active result; - = inactive; ? = inconclusive; . = not tested or not shown; ! = not active in a repeat. Unless noted, the call rests on the fitted dose curve; in most records, active means well fitted curve in the direction sought with a large enough effect; inconclusive means small, poorly fitted or top-dose-only effect, or another doubt; inactive means no such curve, though single readings can be large; an effect the other way counts as inactive or inconclusive.
SMILES,Pf growth 48h,Sm TGR block,SARS PLpro yeast,HCV inh,Pf growth 96h,HCMV inh
c1ccc(-n2nnnc2-c2cccc3ccccc23)cc1,.,.,.,-,.,-
Cc1cccc(N(Cc2cc3cc(C)ccc3[nH]c2=O)C(=O)c2cccs2)c1,13µM,-,-,?,7.4µM,-
CC(C)[C@@H]1Cc2[nH]c(=O)[nH]c(=O)c2[C@H](C)O1,.,.,.,.,.,-
Cc1nn(C)c(NC(=O)c2ccccc2Cl)c1Cl,-,-,-,-,-,-
CN(/N=C/c1ccc(Br)o1)C1=NS(=O)(=O)c2ccccc21,-,45µM,-,-,?,-
CCOCCCNC(=O)c1cn(CC)c2ccc(S(=O)(=O)N(C)C3CCCCC3)cc2c1=O,9.3µM,-,-,-,?,-
COc1ccc(CC(=O)Nc2ccccc2N2CCCCC2)cc1OC,?,-,-,-,?,-
COC(=O)C1=C(c2ccc(F)cc2F)C[C@@H]2CC[C@H]1N2C(=O)NCCOc1ccccc1Cl,?,-,-,?,10µM,.
COc1ccc([N+](=O)[O-])cc1N(CC(O)CN1C(=O)NC(C)(C)C1=O)S(=O)(=O)c1ccccc1 (stereo not given),-,-,-,-,15µM,-
CCN(CC)CCOC(=O)C(O)(c1ccccc1)c1ccccc1,-,-,-,-,-,-
O=C(N/C=N/OCc1ccc(Cl)cc1Cl)NOCc1c(Cl)cccc1Cl,?,-,.,?,?,-
COc1cccc(CNC(=O)CSc2nc3ccc(C)cc3[nH]2)c1,-,-,-,-,-,-
O=C(c1ccccn1)N(CCO)C(c1ccccc1)c1nc2ccccc2[nH]1 (stereo not given),.,.,.,.,.,-
Cc1ccc(C(=O)Nc2ccc(S(=O)(=O)NCc3ccco3)cc2)cc1,.,50.1µM,-,?,-,-
S=C1Nc2ccccc2Sc2ccccc21,-,-,-,-,?,-
O=C(C=C(C(=O)c1ccccc1)c1ccccc1)c1ccccc1,.,.,.,?,.,-
COc1ccc2c(c1)Sc1ccccc1N2,-,22µM,-,?,?,-81
Oc1ccc(/C=N/N(Cc2ccccc2)c2ccccc2)c(O)c1O,?,?,-,?,?,-
COc1cccc(-c2ccc(NC(=O)C3CCCN(Cc4cnc(C)n4C)C3)cc2)c1 (stereo not given),?,-,-,?,-,?
Cc1ccnc(N/C=C(\C#N)c2nc(-c3cccc(Br)c3)cs2)c1,12µM,-,-,?,2.9µM,-80
O=C(CC12CC3CC(CC(C3)C1)C2)N1CCOCC1,-,-,-,-,.,-
COc1cccc(-c2csc(N3CCN(C(=S)Nc4ccccc4OC)CC3)n2)c1,?,-,-,?,?,-
O=C(O)c1nn(CCOc2c(Cl)cccc2Cl)c(=O)c2ccccc12,-,-,-,-,-,-75
Fc1ccc(C(c2ccc(F)cc2)N2CCN(C/C=C/c3ccccc3)CC2)cc1,13µM,-,-,1.6µM!,?,-
CCCn1c(SCC(=O)Nc2ccccc2N2CCCCC2)nc2c1c(=O)n(C)c(=O)n2C,?,-,-,10µM!,-,?
SMILES,Pf growth 48h,Sm TGR block,SARS PLpro yeast,HCV inh,Pf growth 96h,HCMV inh
COc1cc(SC)ccc1C(=O)N1CCN(S(=O)(=O)/C=C/c2ccccc2)CC1,?,40µM,-,-,?,-
CC(C)CCON=O,-,.,.,.,-,.
CC(C)Cc1nc(N2CCCCC2)c(C#N)c2c1CCC2,-,-,-,-,10.4µM,-
CCN1CCN(CCCN(Cc2ccco2)C(=S)Nc2cccc(Cl)c2C)CC1,-,-,-,?,-,-
COc1ccc(CCNC(=O)CCC(=O)N2CC(C)Oc3ccccc32)cc1OC (stereo not given),-,-,-,-,?,-
Cc1ccc(C(=O)N2CC(C)OC(C)C2)c(Cl)c1 (stereo not given),.,-,-,-,3.7µM,-
COc1ccc2cc3c(N)nn(C(=O)c4ccccc4Cl)c3nc2c1,8.3µM,-,-,?,?,-70
CCCC(=O)Nc1nnc(SCc2cc(=O)c3cc(C)ccc3[nH]2)s1,.,-,.,.,.,-
C/C(=N\NC(=O)Cc1ccccc1)c1cccnc1,-,-,-,-,-,-
COc1ccccc1C1=NN(C(=O)c2ccccc2)C(c2ccc(Br)cc2)C1 (stereo not given),3.7µM,-,-,-,-,.
O=C(Nc1ccc(F)cc1)N1CC(=O)N2[C@H](CO)[C@@H](c3ccc(Br)cc3)[C@H]2C1,.,.,.,.,.,-
COc1ccc(-n2cnc3sc(-c4ccccc4)cc3c2=O)cc1,-,-,-,?,-,-87
CCN1CCN(CCCN(Cc2ccco2)C(=S)Nc2ccccc2Cl)CC1,-,-,-,?,1.9µM,-
Cc1occc1-c1nnc(SCC(=O)NCCc2ccccc2)o1,-,-,-,-,-,-
COc1ccc(/C(O)=C2/C(=O)C(=O)N(c3ccccn3)C2c2ccc(F)cc2)cc1 (stereo not given),-,-,-,-,6.6µM,-
COc1ccc(N/C(=C(/C(Cl)=C(Cl)Cl)[N+](=O)[O-])n2nnc3ccccc32)cc1,.,?,-,.,-,.
COC(=O)c1ccc(CSc2ccc3nnc(-c4cccc(F)c4)n3n2)o1,12µM,25µM,-,-,?,-
CCOC(=O)Cn1c(=O)c2c(nc(Br)n2Cc2ccccc2)n(C)c1=O,-,-,-,.,.,.
COc1cc(SC)ccc1C(=O)N1CC(C)OC(C)C1 (stereo not given),1.7µM,?,-,-,-,-
O=Cc1cc([N+](=O)[O-])ccc1N1CCN(Cc2ccc3c(c2)OCO3)CC1,-,-,-,?,-,-102
N#C/C(=C\c1ccc(OCCN2CCOCC2)cc1)C(=O)Nc1ccc(S(N)(=O)=O)cc1,-,-,-,-,6.57µM,-
COc1ccc(-c2cc(C(=O)NCc3cccnc3)no2)cc1OC,-,-,-,.,9.3µM,-
O=C(/C=C/c1cn(CC(O)CN2CCCCCC2)c2ccccc12)c1ccccc1 (stereo not given),.,?,.,.,.,-
Cc1ccc(S(=O)(=O)Cc2ccc(C(=O)NCCCN3CCCC3=O)o2)cc1,.,20µM,-,-,-,-
Cc1ccc(Cl)cc1N1CCN(c2nc3ccc(C(=O)c4ccccc4)cc3n3cnnc23)CC1,.,-,.,.,.,-
O=C(Nc1ccc(Br)cc1)C1CCCN1S(=O)(=O)c1ccc(F)cc1 (stereo not given),.,-,.,.,.,?
Cc1ccc(S(=O)(=O)N2CCCCC2)cc1NC(=O)C1CC(=O)N(Cc2ccccc2)C1 (stereo not given),?,-,-,-,-,-
CC(NC(=O)c1ccc(OC2CCN(Cc3ccccn3)CC2)cc1)c1nccs1 (stereo not given),-,-,-,-,13µM,-
O=C(Nc1ccc([N+](=O)[O-])cc1NC(=O)c1ccccc1)c1ccccc1,.,.,.,-,.,-
CN1CCN(CCCNC(=O)c2ccc(CS(=O)(=O)c3ccc(Br)cc3)o2)CC1,.,-,-,-,8.3µM,-
